The nature of test [1]: qHTS of pediatric cancer cell lines to identify multiple opportunities for drug repurposing: Primary screen for SJ-GBM2 cells (AID 1347091). Also: potency is read from the fitted curve at half-maximal effect. An outline of the steps:
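Eight- or eleven-point concentration series, 48 h treatment at 37 degrees C in growth media; readout CellTiter-Glo luminescence. Potency and efficacy were taken from the concentration-response curves.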

Test [2] in a line: qHTS of pediatric cancer cell lines to identify multiple opportunities for drug repurposing: Primary screen for A673 cells (AID 1347092). Also: nearly all actives have a fitted effect of over 45% in size. Also: potency is read from the fitted curve at half-maximal effect. An outline of the steps: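 Titration-based qHTS on A673 cells: MIPE compounds spanned 11 points (0.78 nM to 46 µM final), NPC compounds 8 points (0.59 nM to 46 µM final). Viability after 48 h was measured by ATP luminescence.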
For orientation: In qHTS, concentration-response curves come from the screen itself.

The nature of test [3]: qHTS of pediatric cancer cell lines to identify multiple opportunities for drug repurposing: Primary screen for BT-37 cells (AID 1347094). Also: potency is read from the fitted curve at half-maximal effect. The method in brief:
(§1)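 Quantitative HTS format: each compound titrated (MIPE 11 points from 0.78 nM, NPC 8 points from 0.59 nM) onto cells plated 5 hours earlier. After 48 h at 37 degrees C, CellTiter-Glo luminescence was recorded.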

A short description of test [4]: qHTS of pediatric cancer cell lines to identify multiple opportunities for drug repurposing: Primary screen for NB-EBc1 cells (AID 1347095). Also: potency is read from the fitted curve at half-maximal effect. An outline of the steps: as §1
Test [5] in a line: qHTS of pediatric cancer cell lines to identify multiple opportunities for drug repurposing: Primary screen for U-2 OS cells (AID 1347096). Also: nearly all actives have a fitted effect of over 50% in size. Also: potency is read from the fitted curve at half-maximal effect. An outline of the steps:
(§2)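 Cells (500-1,000/well) in growth media were settled 5 h at 37 degrees C, then given compounds for 48 h. Viability was read as CellTiter-Glo luminescence. Primary runs used MIPE at 11 points (0.78 nM-46 µM) and NPC at 8 points (0.59 nM-46 µM); follow-ups used 11 points.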

Test [6] can be described thus: qHTS of pediatric cancer cell lines to identify multiple opportunities for drug repurposing: Primary screen for Saos-2 cells (AID 1347097). Also: nearly all actives have a fitted effect of over 40% in size. Also: potency is read from the fitted curve at half-maximal effect. An outline of the steps: as §1
Test [7] in a line: qHTS of pediatric cancer cell lines to identify multiple opportunities for drug repurposing: Primary screen for LAN-5 cells (AID 1347100). Also: potency is read from the fitted curve at half-maximal effect. An outline of the steps:
as §2

Test [8] can be described thus: qHTS of pediatric cancer cell lines to identify multiple opportunities for drug repurposing: Primary screen for BT-12 cells (AID 1347101). Also: nearly all actives have a fitted effect of over 25% in size. Also: potency is read from the fitted curve at half-maximal effect. The method in brief:
(§3)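 Cells (500-1,000/well) rested 5 h, then received compounds for 48 h; metabolically active cells were measured by CellTiter-Glo luminescence. Final concentrations spanned up to 46 µM (MIPE, 11-point) or 0.59 nM-46 µM (NPC, 8-point) in primary screens, 11-point in follow-ups.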

Test [9] is described as follows: qHTS of pediatric cancer cell lines to identify multiple opportunities for drug repurposing: Primary screen for Rh18 cells (AID 1347102). Also: nearly all actives have a fitted effect of over 65% in size. Also: potency is read from the fitted curve at half-maximal effect. An outline of the steps: as §2
The nature of test [10]: qHTS of pediatric cancer cell lines to identify multiple opportunities for drug repurposing: Primary screen for RD cells (AID 1347104). Also: nearly all actives have a fitted effect of over 55% in size. Also: potency is read from the fitted curve at half-maximal effect. The method in brief:
as §1

A short description of test [11]: qHTS of pediatric cancer cell lines to identify multiple opportunities for drug repurposing: Primary screen for Rh30 cells (AID 1347107). Also: nearly all actives have a fitted effect of over 75% in size. Also: potency is read from the fitted curve at half-maximal effect. The method in brief: as §2
Test [12] in a line: qHTS of pediatric cancer cell lines to identify multiple opportunities for drug repurposing: Primary screen for Rh41 cells (AID 1347108). Also: nearly all actives have a fitted effect of over 70% in size. Also: potency is read from the fitted curve at half-maximal effect. An outline of the steps:
as §1

Test [13] in a line: qHTS of pediatric cancer cell lines to identify multiple opportunities for drug repurposing: Primary screen for SK-N-MC cells (AID 1347093). Also: potency is read from the fitted curve at half-maximal effect. The method in brief:
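Metabolically active cells were quantified by ATP-dependent luminescence (CellTiter-Glo, 15 min at room temperature) following 48 h treatment. Cells had been plated at 500-1,000 per well and settled for 5 h beforehand.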

Test [14] can be described thus: qHTS of pediatric cancer cell lines to identify multiple opportunities for drug repurposing: Primary screen for SK-N-SH cells (AID 1347098). Also: nearly all actives have a fitted effect of over 65% in size. Also: potency is read from the fitted curve at half-maximal effect. An outline of the steps: as §3
The nature of test [15]: qHTS of pediatric cancer cell lines to identify multiple opportunities for drug repurposing: Primary screen for NB1643 cells (AID 1347099). Also: nearly all actives have a fitted effect of over 50% in size. Also: potency is read from the fitted curve at half-maximal effect. An outline of the steps: as §1
Test [16] in a line: qHTS of pediatric cancer cell lines to identify multiple opportunities for drug repurposing: Primary screen for OHS-50 cells (AID 1347103). Also: nearly all actives have a fitted effect of over 40% in size. Also: potency is read from the fitted curve at half-maximal effect. The method in brief:
as §3

Test [17] is described as follows: qHTS of pediatric cancer cell lines to identify multiple opportunities for drug repurposing: Confirmatory screen for NB1643 cells (AID 1347109). Also: nearly all actives have a fitted effect of over 45% in size. Also: potency is read from the fitted curve at half-maximal effect. The method in brief:
as §2

Test [18] is described as follows: qHTS of pediatric cancer cell lines to identify multiple opportunities for drug repurposing: Confirmatory screen for A673 cells (AID 1347110).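 Also: cells exposed to compound for 48 h before the viability read; nearly all actives have a fitted effect of over 65% in size.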 Also: potency is read from the fitted curve at half-maximal effect. An outline of the steps: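 Forty-eight-hour viability assay. Follow-up compounds ran at 11-point dilutions; positive control bortezomib at 2.3 uM final, neutral control DMSO.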
Test [19] can be described thus: qHTS of pediatric cancer cell lines to identify multiple opportunities for drug repurposing: Primary screen for MG 63 (6-TG R) cells (AID 1347105). Also: nearly all actives have a fitted effect of over 50% in size. Also: potency is read from the fitted curve at half-maximal effect. An outline of the steps:
as §1

The nature of test [20]: qHTS of pediatric cancer cell lines to identify multiple opportunities for drug repurposing: Primary screen for control Hh wild type fibroblast cells (AID 1347106).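 Also: series mostly up to about 46 µM; a drop in luminescence marks cytotoxicity and a rise apparent proliferation; nearly all actives have a fitted effect of over 55% in size.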 The method in brief: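 Viability after 48 h compound treatment at 37C, 500-1,000 cells/well, read as ATP luminescence with CellTiter-Glo. Primary screens used 11-point (MIPE, 0.78 nM-46 µM) or 8-point (NPC, 0.59 nM-46 µM) final concentrations; follow-up screens used 11-point dilutions.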

14 compounds from PubChem BioAssay (NCATS) can be followed below.

Molecules are shown by their SMILES. Results filed as inconclusive are left out. Calls of active or inactive are those of the source. Calls follow the shape of the dose curve; as a rule, active = well fitted curve in the direction sought with a large enough effect; inconclusive = small, poorly fitted or top-dose-only effect, or another doubt; inactive = no such curve, though single readings can be large; an effect the other way counts as inactive or inconclusive.

With `COc1ccc2c(c1)[C@]13CCCCC1C(C2)N(C)CC3` (some centres undefined), the Potency entry in test [1], in [2], in test [3], in test [4], in test [5] and in test [6] was “inactive” throughout. The Potency result in test [7], in test [8], in [9], in test [10], in test [11] and in test [12] was “inactive” each time.
On to `C[C@H]1CCCC=CC2C[C@H](O)C[C@@H]2[C@H](O)C=CC(=O)O1` (some centres undefined), for which the Potency in test [1] is 0.001 µM (active); in test [13], 0.001 µM (active); in test [3], 0.001 µM (active); in [4], 0.001 µM (active); in test [5], 0.001 µM (active); in [6] it was 3.72 µM (active). Besides, the Potency in test [14], in test [15], in test [7], in [8], in test [9] and in test [16] was 0.001 µM (active) throughout. Moreover, the results for the Potency in [10], in test [17] and in test [18] were 0.001 µM (active), 0.131 µM (active) and 0.414 µM (active), respectively. Moreover, in test [11], the Potency entry is “inactive”.
As to `CC=C(C)C(=O)O[C@H]1C(C)=C2[C@@H]3OC(=O)[C@@](C)(O)[C@@]3(O)[C@@H](OC(=O)CCC)C[C@](C)(OC(C)=O)[C@@H]2[C@@H]1OC(=O)CCCCCCC`, the Potency is 0.0418 µM (active) in test [1]; 0.0235 µM (active) in [2]; 0.0187 µM (active) in [13]; 0.118 µM (active) in test [4]; 0.296 µM (active) in test [5]; 0.0743 µM (active) in test [6]. In addition, the Potency in test [14] was 0.136 µM (active); in [7], 0.0418 µM (active); in [8] it was 0.0485 µM (active); in [9], 0.0132 µM (active); in [16] it was 0.0172 µM (active); in test [10], 0.0209 µM (active). The Potency was 0.118 µM (active) in test [19], 1.32 µM (active) in [11] and 0.209 µM (active) in [12]. For the same compound, the Potency entry in [17] and in test [18] was “inactive” in each case.
For `CN1[C@H]2CC(O)C[C@H]1[C@H]1O[C@H]12` (some centres undefined), the Potency is 9.35 µM (active) in test [1]; 18.7 µM (active) in test [2]; 9.35 µM (active) in [13]; 13.2 µM (active) in test [6]; 20.9 µM (active) in [15]; 19.3 µM (active) in test [8]. Further, the Potency in test [16] is 9.68 µM (active); in [10] it was 33.2 µM (active); in test [11], 23.5 µM (active); in test [12] it was 23.5 µM (active). Further, the Potency result in [5] and in test [20] was “inactive” each time.
With `O=C(O)c1cc(Oc2ccc(C(F)(F)F)cc2Cl)ccc1[N+](=O)[O-]`, the Potency result in test [1], in test [13], in [3], in test [4], in test [5] and in test [6] was “inactive” in each case. In addition, the Potency entry in [14], in test [15], in test [7], in test [8], in test [9] and in test [16] was “inactive” in each case. Moreover, the Potency result in [10], in [19], in test [11] and in [12] was “inactive” in each case.
`CCC1(CCC(C)C)C(=O)NC(=O)NC1=O`: the Potency entry in [1], in test [13], in [3], in test [4], in test [5] and in test [6] was “inactive” in each case. Further, the Potency entry in test [14], in test [15], in [7], in test [9], in test [16] and in [10] was “inactive” throughout. The Potency result in test [19], in test [20], in [11] and in [12] was “inactive” in each case.
`C=CC(=O)NCNC(=O)C=C`: the Potency entry in test [1], in test [13], in test [3], in [4], in test [5] and in test [6] was “inactive” in each case. For the same compound, the Potency result in [14], in test [15], in test [7], in test [8], in [9] and in [16] was “inactive” throughout. Moreover, the Potency result in [10], in test [19], in test [20], in [11] and in test [12] was “inactive” throughout.
Consider `O=C1CCC[C@@H]2[C@H]3CCCN4CCC[C@@H](CN12)[C@@H]34`, for which the Potency result in [1], in test [13], in test [3], in test [4], in test [5] and in [6] was “inactive” throughout. The Potency entry in test [14], in test [15], in test [7], in test [8], in [9] and in [16] was “inactive” each time. Moreover, the Potency entry in test [10], in [19], in test [20], in test [11] and in test [12] was “inactive” each time.
For the compound `c1ccc2c(CN3CCNCC3)cccc2c1`, the Potency entry in test [1], in test [3], in test [4], in test [5], in test [6] and in test [14] was “inactive” throughout. Further, the Potency result in [8], in test [9], in test [10], in test [11] and in test [12] was “inactive” in each case. Moreover, the Potency in [13] is 29.6 µM (active).
On to `CC(=O)N(C)c1cccc(-c2ccnc3c(C(=O)c4cccs4)cnn23)c1`, for which the Potency entry in test [1], in test [2], in test [13], in test [4], in [5] and in test [6] was “inactive” throughout. The Potency entry in test [15], in test [7], in test [8], in [9], in test [16] and in test [10] was “inactive” in each case. Moreover, the Potency result in test [19], in test [11] and in test [12] was “inactive” in each case.
Take `CCNC(=O)C[C@@H]1N=C(c2ccc(Cl)cc2)c2cc(OC)ccc2-n2c(C)nnc21`: the Potency in test [1] is 5.9 µM (active); in test [2], 0.59 µM (active); in test [13] it was 1.32 µM (active); in test [4], 10.5 µM (active); in test [6] it was 4.69 µM (active); in [15], 1.05 µM (active). For the same compound, the Potency is 2.35 µM (active) in [7]; 1.53 µM (active) in test [16]; 1.18 µM (active) in test [10]; 0.469 µM (active) in test [19]; 5.9 µM (active) in test [12]. For the same compound, the Potency entry in test [20] is “inactive”.
Take `C[C@]12CC[C@H]3[C@@H](CCC4=CC(=O)CC[C@@]43C)[C@H]1CC[C@H]2OC(=O)CCC1CCCC1`: the Potency entry in test [1], in test [3], in test [4], in [5], in test [15] and in [7] was “inactive” throughout. For the same compound, the Potency result in test [8], in test [9], in [16], in test [19], in test [20] and in test [11] was “inactive” each time. Also, the Potency result in [12] is “inactive”. Further, the Potency in test [13] was 11.8 µM (active).
In the case of `N=c1c2c(-c3ccccc3)c(-c3ccccc3)n(Cc3ccccc3)c2ncn1C1CCC(O)CC1` (centres undefined), the Potency in test [1] is 18.7 µM (active); in test [13], 16.6 µM (active); in test [3] it was 0.968 µM (active); in test [4] it was 0.59 µM (active); in [6], 23.5 µM (active); in [7], 1.05 µM (active). For the same compound, the Potency in test [8] is 6.85 µM (active). The Potency entry in test [20] was “inactive”.
`CN(C)[C@@H]1C(=O)C(C(N)=O)=C(O)[C@@]2(O)C(=O)C3=C(O)c4c(O)cccc4[C@@](C)(O)[C@H]3[C@H](O)[C@@H]12`: the Potency entry in [1], in test [2], in test [13], in test [4], in test [5] and in test [6] was “inactive” in each case. Further, the Potency entry in test [15], in test [7], in test [8], in [9], in [16] and in test [10] was “inactive” throughout. Besides, the Potency result in test [19], in test [11] and in [12] was “inactive” throughout.
